Screening results (PubChem BioAssay)
The list is not random: actives were taken first. Their share in the collection is about 31%.
CYP2C19 activ: human CYP2C19 activators, primary screen, biochemical, luminescence. recombinant CYP2C19, luciferin-H EGE luminescence; active compounds read high; 0 = fully inhibited enzyme, 1 = untreated enzyme. activation factor at 5 µM. Cytochrome P450 2C19 (Homo sapiens), P33261. 96,000 tested, under 10 active. AID 1025, 2008;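 active = activation factor of at least 2 at 5 µM in the primary screen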
Target sequence (P33261 whole entry, looked up): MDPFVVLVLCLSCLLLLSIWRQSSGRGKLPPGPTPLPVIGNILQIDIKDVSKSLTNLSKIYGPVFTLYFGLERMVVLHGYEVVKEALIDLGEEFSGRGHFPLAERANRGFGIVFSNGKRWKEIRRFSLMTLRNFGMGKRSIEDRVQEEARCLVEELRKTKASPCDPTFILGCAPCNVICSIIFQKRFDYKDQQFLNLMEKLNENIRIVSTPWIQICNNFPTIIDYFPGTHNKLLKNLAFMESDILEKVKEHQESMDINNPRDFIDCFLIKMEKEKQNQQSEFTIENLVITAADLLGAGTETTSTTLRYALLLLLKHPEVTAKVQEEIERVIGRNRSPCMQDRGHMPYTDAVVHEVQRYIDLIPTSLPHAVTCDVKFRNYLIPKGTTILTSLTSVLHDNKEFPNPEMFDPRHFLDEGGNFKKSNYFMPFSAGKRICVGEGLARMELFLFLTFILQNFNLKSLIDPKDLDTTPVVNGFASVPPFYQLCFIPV
CYP2C9 act: human CYP2C9 activators, primary screen, biochemical, luminescence. AID 1024, 2008. activation factor at 5 µM. Cytochrome P450 2C9 (Homo sapiens), P11712. recombinant CYP2C9, luciferin-H conversion; active compounds read high; factor 1 = untreated enzyme, 0 = blocked. 1.4% of 96,000 active;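 active = activation factor of 2 or more for CYP2C9 at a 5 µM dose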
PLAP act: PLAP enzyme activators, biochemical, luminescence, HTS. 1.2% of 96,000 active. activation fold at 20 µM. purified PLAP enzyme, luminescent substrate read-out; active compounds read high; in the data active = activation fold above about 2
CYP2C9 inh: blockers of cytochrome P450 2C9 activity – biochemical, luminescence, ADME assay, primary screen. P11712. CYP2C9 Supersomes, luciferin-H conversion. inhibition, % at 5 µM. 20% of 96,000 active. AID 777, 2007;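 active = blocking of liver enzyme CYP2C9 beyond about 50% at 5 µM, limit read from the data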
CYP2C19 inhib: blockers of cytochrome P450 2C19 activity – biochemical, luminescence, ADME assay, primary screen. P33261. CYP2C19 Supersomes, luciferin-H EGE luminescence, 30 min. 21% of 96,000 active. AID 778, 2007. inhibition, % at 5 µM;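 active = CYP2C19 inhibition above a set limit at 5 µM in the primary screen, cut at about 50% in these data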
Of the large screens only hits and unclear results are named; the others gave an inactive call.

Cn1c(=O)c2c(nc(SCC(=O)N3CCc4ccccc4C3)n2C)n(C)c1=O	none
O=C(CN1CCOCC1)n1c2ccccc2c2ccccc21	none
CCC(C(=O)OC)n1cnc2c(nnn2-c2cccc(Cl)c2)c1=O (stereo not given)	none
O=C(CSc1nc2ccccc2n1Cc1ccccc1)N/N=C/c1ccco1	CYP2C19 inhib 56
COC(=O)c1cc(NC(=O)Cc2ccc(OC)cc2)cc(C(=O)OC)c1	CYP2C9 inh 84
CCN(CC)C(=O)C1=C(C)NC(=O)NC1c1c(F)cccc1Cl (stereo not given)	none
CCOC(=O)c1nnn(-c2nonc2N)c1CSc1ccccn1	CYP2C9 inh 56
COc1ccc(S(=O)(=O)NCCSC(C)(C)C)cc1	CYP2C19 inhib 96
O=C(COc1ccc(S(=O)(=O)NC2CCCCC2)cc1)Nc1ccc2c(c1)OCCO2	CYP2C9 inh 80
O=C(Nc1ccc(F)cc1F)c1noc2c1CCC2	none
CC(C)Oc1ccc(CNC(=S)N/N=C/c2cccnc2)cc1	none
CCN(C(=O)COC(=O)c1ccc(OCc2c(C)noc2C)cc1)c1ccccc1	none
COC(=O)CCC(=O)Nc1sc2c(c1C#N)CCCC2	none
Cc1cccc(NC(=O)CSc2nnc(-c3ccccc3)n2N)c1	none
Cc1nc(Cl)c(C#N)cc1-c1ccccc1	CYP2C19 inhib 86
[O-][n+]1onc2c3ccnnc3ccc21	none
CCn1c(SCC(=O)Nc2cc(C)on2)nnc1-c1cccnc1	none
COc1ccc(C(=O)Nc2ccc(Cl)cc2C(=O)NCCO)cc1	none
N#Cc1c(-c2ccco2)cc(C2CC2)nc1SCC(=O)c1ccccc1	none
Cc1onc(-c2ccccc2Cl)c1C(=O)N1CCc2ccccc2C1	CYP2C19 inhib 54
COCCOC(=O)c1[nH]c2c(c1C)C(=O)CC(c1ccco1)C2 (stereo not given)	CYP2C9 inh 72.3
O=C(CNC1CCCCCC1)Nc1ccc(S(=O)(=O)NC2CC2)cc1	none
COC(=O)/C(=C(/F)Sc1cc(C)c(O)c(C)c1)C(F)(F)F	CYP2C9 inh 94, CYP2C19 inhib 82
CCOC(=O)Cn1c(=O)oc2cc(S(=O)(=O)N(CCN(C)C)Cc3ccccc3)ccc21	none
c1ccc(OCCCn2nnc(-c3cccnc3)n2)cc1	CYP2C19 inhib 51
COc1ccc(C(c2nnnn2CC2CCCO2)N2CCN(c3ccc(F)cc3)CC2)cc1 (stereo not given)	CYP2C9 inh 78.1
COc1cccc2c(=O)n(CC(=O)Nc3ccccc3F)ccc12	none
O=C(Nc1cccc(Oc2ccc3c(c2)C(=O)NC3=O)c1)c1ccco1	none
N#Cc1ccccc1Cn1c(-c2cscn2)nc2ccccc21	CYP2C19 inhib 50
Cn1c(=O)cc(SCC(=O)NCC2CCCO2)c2ccccc21 (stereo not given)	CYP2C9 act 2.1
CC1CCN(Cc2ccc(NC(=O)C3CCN(c4nnc(-n5cccc5)s4)CC3)cc2)CC1	CYP2C19 inhib 56
O=C(OCCCCN1C(=O)c2ccccc2C1=O)c1n[nH]c2ccccc12	PLAP act 2, CYP2C9 inh 86.3, CYP2C19 inhib 83.7
CSc1ccc(S(=O)(=O)NCCOc2ccccc2C)cc1	CYP2C19 inhib 63
CCC(C(=O)Nc1ccccc1OC)n1c(C(=O)OC)cc2ccsc21 (stereo not given)	CYP2C9 inh 96, CYP2C19 inhib 98
Cc1sc(NC(=O)CN2CCOCC2)nc1-c1ccc2c(c1)CCN2S(=O)(=O)c1ccccc1	none
Cc1cc(C)c(S(=O)(=O)n2ccc(-c3ccc(OCCN(C)c4ccccn4)cc3)n2)c(C)c1	CYP2C9 inh 57
CCC1Sc2ccccc2N(CC(=O)NCCC(C)C)C1=O (stereo not given)	none
CCCn1c(C)cc(C(=O)COC(=O)c2cc(S(=O)(=O)NCC(C)C)c(Cl)cc2Cl)c1C	CYP2C19 inhib 66.2
COc1ccc(OC)c(NC(=O)C2CCCC2)c1	none
O=C(NCc1ccc2c(c1)OCO2)C1CCN(C(=O)Nc2ccc(Cl)cc2)CC1	none
Cc1ccc2c(c1)-c1cc(C)nn1C(c1ccc3c(c1)OCO3)N2 (stereo not given)	CYP2C9 inh 88.6, CYP2C19 inhib 96.1
CCc1nc2ccccc2c(C(=O)Oc2cccc3cccnc23)c1C	none
Cc1ccc(NC(=O)CCc2c(C)nc3ncnn3c2C)cc1	none
Cc1nn(-c2cccc(C(F)(F)F)c2)c(Cl)c1/C=N/n1cnnc1	CYP2C9 inh 95, CYP2C19 inhib 90
CC1C(=O)CCN(C(C)(C)C)C1C (stereo not given)	none
COc1ccc(OCC(=O)Nc2cccc(-c3nc4ccccc4[nH]3)c2)cc1	CYP2C9 inh 94, CYP2C19 inhib 65
COC(=O)c1nnn(CC(=O)Nc2cccc(Cl)c2)c1C(=O)OC	CYP2C9 inh 70.5, CYP2C19 inhib 79.1
Cc1ccc(S(=O)(=O)N2CCN(C(=O)CSc3nnnn3C)C2)cc1	none
CSCSC1=C(C#N)C(c2ccccc2Cl)C(C(C)=O)=C(C)N1 (stereo not given)	CYP2C9 inh 82, CYP2C19 inhib 85
Nc1c(C(=O)c2ccccc2)oc2ccc(Br)cc12	CYP2C19 inhib 70
CS(=O)(=O)N(Cc1ccc(Cl)cc1)c1ccc(C(=O)Nc2cccnc2)cc1	CYP2C9 inh 83.8, CYP2C19 inhib 95.2
CCOC(=O)C1CCCN(C(=O)Cc2ccc(C)cc2)C1 (stereo not given)	none
CC(CCc1ccco1)NC(=O)c1cc2c(-c3ccccc3F)nn(C)c2s1 (stereo not given)	CYP2C9 inh 93, CYP2C19 inhib 78
COc1cc(C(=O)Nc2cccc3cccnc23)cc(OC)c1OC	none
Cc1noc(COc2ccccc2OCC(N)=O)c1Cl	none
CCOC(=O)C1CCCN(C(=O)C2c3ccccc3Oc3ccccc32)C1 (stereo not given)	CYP2C9 inh 64, CYP2C19 inhib 97
O=C(OCCCN1C(=O)c2ccccc2C1=O)c1ccco1	CYP2C9 inh 61.6, CYP2C19 inhib 54.4
CCCSc1nc(C)c(CC(=O)O)c(=O)[nH]1	none
Cc1sc(NC(=O)c2cccc([N+](=O)[O-])c2)c(C(N)=O)c1-c1ccc(C(C)(C)C)cc1	none
CCOC(=O)C1=C(c2ccccc2)OC(N)=C(C#N)C1C1CCCCC1 (stereo not given)	none
COc1ccc(S(=O)(=O)NCCOc2ccccc2)cc1OC	CYP2C9 act 2.9, CYP2C19 inhib 100.0
O=C1/C(=C/c2ccncc2)SC(=S)N1C1CCS(=O)(=O)C1 (stereo not given)	CYP2C19 inhib 75
O=c1oc2ccccc2c2c1ncn2CCN1CCOCC1	CYP2C19 inhib 50.0
Cc1nnc(NC(=O)C2CCCN(c3ncccn3)C2)s1 (stereo not given)	none
